Structures can show the parent of a compound that is named as a salt. ± gives the standard deviation of the averaged measurements.
What follows are compounds tested on Toxoplasma gondii RH (in HFF) (assay: parasite growth relative to the screen mean (all compounds = 100%); higher = less inhibition of parasite growth). Details: 5 µM; 72 h; oxygen 21 %.
In short: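 RH β-Gal–GFP Toxoplasma at MOI 1:5 was used to infect confluent human foreskin fibroblasts in 96-well plates within 2 h of pin-transferring compounds to 5 µM final. After 72 h at 21% O2, parasite number was determined by CPRG β-Gal assay against standard curves on the same plate. Growth is relative to the screen mean and averaged over two screens, with all compounds = 100%.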
`O=C(O)COc1ccc(OCCNC[C@H](O)COc2ccccc2)cc1` [ICI 215,001 hydrochloride] gave a parasite growth of 116 ± 14%. Compound `N[C@H](C(=O)O)c1cc(O)cc(O)c1` has a parasite growth of 119 ± 4.9%. `NS(=O)(=O)c1cccc2c1c([N+](=O)[O-])cc1nc(O)c(O)nc12` showed a parasite growth of 144 ± 9.6%. Compound `CC(=O)N1CCN(C)CC1` [1-Acetyl-4-methylpiperazine hydrochloride] has a parasite growth of 109 ± 40%. With `O=Nc1ccc(O)c2ncccc12` the parasite growth was under 0%. `CC(C)n1nnc2cc(C(=O)O)ccc21` gave a parasite growth of 81.9 ± 22%. In the case of `COC(=O)[C@H]1[C@H]2C[C@H]3c4[nH]c5ccccc5c4CCN3C[C@H]2CC[C@@H]1O` [Rauwolscine hydrochloride], the parasite growth is reported as 167 ± 41%. In the case of `Cc1c(CC(C)(C)C(=O)O)n(Cc2ccc(Cl)cc2)c2ccc(F)cc12`, the parasite growth is reported as 129 ± 22%. For `O=[N+]([O-])c1cc2nc(O)c(O)nc2cc1[N+](=O)[O-]`, the parasite growth was 91.7 ± 27%. In the case of `CN1Cc2c(C(=O)OC(C)(C)C)ncn2-c2ccsc2C1=O`, the parasite growth is reported as 55.6 ± 4.8%. `COc1cc([C@@H]2c3cc4c(cc3[C@@H](O[C@@H]3O[C@@H]5CO[C@@H](C)O[C@H]5[C@H](O)[C@H]3O)[C@H]3COC(=O)[C@H]23)OCO4)cc(OC)c1O` [Etoposide] was tested, and the parasite growth was 77.2 ± 18%. Work on `O=C(Nc1ccc([N+](=O)[O-])cc1O)Nc1ccccc1Br` yielded a parasite growth of 107 ± 21%. In the case of `CN1CCc2cc(Cl)c(O)cc2[C@@H](c2ccccc2)C1`, the parasite growth is reported as 120 ± 46%. With `c1ccc(-c2n[nH]c3c2oc2ccccc23)cc1` the parasite growth was 103 ± 32%. For `Cn1cc(C(=O)OCC2CCN(CCNS(C)(=O)=O)CC2)c2ccccc21`, the parasite growth was 123 ± 3.8%. For `COc1cc2c(CCNC(C)=O)c[nH]c2cc1Cl` [6-Chloromelatonin], the parasite growth was 131 ± 24%. Work on `COC(=O)[C@H](NC(=O)c1cc(-c2ccccc2)nc2ccccc12)c1ccccc1` yielded a parasite growth of 112.7 ± 0.18%. `CC(=O)N(OCc1ccccc1)[C@H]1c2cc(C#N)ccc2OC(C)(C)[C@H]1O` was tested, and the parasite growth was 112 ± 33%. Work on `N=C(N)S/C=C\C(=O)O` [ZAPA sulphate] yielded a parasite growth of 106 ± 28%. Work on `Oc1ccc(-c2nc3cc(O)cc(Br)c3o2)cc1` yielded a parasite growth of 134 ± 20%. Compound `CC(C)NC[C@H](O)COc1cccc2[nH]ccc12` [(S)-(-)-Pindolol] has a parasite growth of 127 ± 20%. `CC1OC2(CS1)CN1CCC2CC1` (centres undefined) [Cevimeline hydrochloride] showed a parasite growth of 148 ± 82%. `c1ccc(N2CCN(CCCOc3ccc4c(c3)OCO4)CC2)cc1` [BP 554 maleate] was tested, and the parasite growth was 127 ± 0.98%. `Nc1nc2c(cnn2CCc2ccccc2)c2nc(-c3ccco3)nn12` was tested, and the parasite growth was 100 ± 39%.
